Molecules are shown by their SMILES. Screen size: about 360,000 compounds; about 2,800 (0.78%) were called active. Rule as the data show it: active = inhibition above about 26%; inactive = the rest. The list comes from a sample in which actives are over-represented; it also holds similar structures and randomly drawn compounds.

This assay has as its system Nicotinate-nucleotide adenylyltransferase NadD (Staphylococcus aureus N315). The assay can be described thus: S. aureus NadD enzyme activity blockers – biochemical, colorimetric, uHTS, primary screen (AID 602399). The following applies: purified NadD enzyme, colorimetric absorbance read-out; at 20 µM; hits give high values.
A word on the inhibition: it is the change of the read-out against control, counted positive when it falls. As for `CCCCCN(C(=O)CCC(=O)OCC(=O)NCc1ccc(OC)cc1)c1c(N)n(CCCC)c(=O)[nH]c1=O`, the inhibition is -7.19% (inactive).
As for `CCCCCCC(=O)Nc1nc(C)c(-c2csc(Nc3cc(Cl)ccc3OC)n2)s1`, the figure is 33% (active).
In the case of `O=C(Nc1ccc(OCCO)cc1)c1csc([C@H]2C[C@H](O)[C@@H](CO)O2)n1` it was -8.65% (inactive).
As for `Cc1c(OC(C)C(=O)NCC2CCC(C(=O)O)CC2)ccc2c1oc(=O)c1ccccc12` (stereo not drawn), the figure is 4.05% (inactive); as for `COc1ccc(NS(=O)(=O)c2cc(NC(=O)COc3ccccc3F)ccc2OC)cc1`, -11.4% (inactive); as for `Clc1ccc(C2=CSC3=Nc4cccc5cccc(c45)N23)cc1`, 46.9% (active).
For `COc1ccc(C(=O)N2CCCC(C(=O)c3ccccc3OC)C2)cc1OC` (stereo not drawn), the inhibition is -7.22% (inactive).
Consider `COc1ccc(C(=O)OCC(=O)c2ccc(C)c(S(=O)(=O)N3CCOCC3)c2)cc1OC`, for which the inhibition is -14% (inactive).
As for `O=C(COC(=O)c1cc(=O)[nH]c2ccccc12)NCc1cccc(Cl)c1`, the inhibition is 0% (inactive).
Turning to `CN(C)c1ccc(-n2cccc2/C=C2/SC(=Nc3ccc(F)cc3)NC2=O)cc1`, the inhibition is 24.9% (active).
As for `Oc1ccc(-c2cccc(-c3ccc(O)cc3)c2)cc1`, the figure is 0.612% (inactive).
Regarding `O=C1N(c2ccccc2)C(=Nc2ccccc2)SC12CC2`, the inhibition was -4.95% (inactive).
In the case of `CCC(C)N(C(=O)COC(=O)C1C(C(=O)OC)=C(C)NC(C)=C1C(=O)OC)C1CCS(=O)(=O)C1` (stereo not drawn) it was 1.18% (inactive).
Take `Cc1ccc(CSCC2Nc3ccc(C(=O)N4CCN(c5ccc(F)cc5)CC4)cc3NC2=O)cc1` (stereo not drawn): the inhibition was 73.7% (active).
As to `COc1ccc(C)cc1NC(=O)c1cc(-c2ccccc2)nc2c1cnn2C(C)C`, the inhibition is -10.2% (inactive).
In the case of `Cc1noc(NS(=O)(=O)c2ccc(NC(=O)c3oc4ccc(F)cc4c3C)cc2)c1C` it was 0% (inactive); in that of `Cc1nc(-c2ccc(F)cc2)c(CC(=O)Nc2cc(S(=O)(=O)N3CCCCC3)ccc2C)s1`, 6.89% (inactive).
`O=C(Nc1nc2ccc([N+](=O)[O-])cc2s1)c1ccc(S(=O)(=O)N2CCCc3ccccc32)cc1`: the inhibition is 34.4% (active).
In the case of `COc1cc(-c2nnc(Cn3cc(C(F)(F)F)ccc3=O)o2)cc(OC)c1OC`, the inhibition is -3.86% (inactive).
Consider `O=C(Nc1ccc(C(=O)O)cc1)/C(=C\c1ccccc1)NC(=O)c1ccc(Br)cc1`, for which the inhibition is -2.9% (inactive).
In the case of `Cc1oc2c(C)c3oc(=O)c(CC(=O)N[C@@H](CC(C)C)C(=O)N[C@@H](Cc4ccccc4)C(=O)O)c(C)c3cc2c1C` it was 35.9% (active); in that of `CCCCNC(=O)C[C@@H]1C[C@@]2(C(=O)OCC)CCC=C2N(Cc2cccc3ccccc23)C1=O`, -3.88% (inactive).
In the case of `COCCNC(=O)C(c1ccc(C)cc1)N(C(=O)CCC(=O)Nc1ccccn1)c1cccc(C)c1` (stereo not drawn) it was -8.33% (inactive); in that of `COc1cccc(C(O)c2nc(-c3ccc(C)c(C)c3)cs2)c1` (stereo not drawn), -4.75% (inactive); in that of `COc1cc(/C=C2\SC(=S)N(Nc3ncc(C(F)(F)F)cc3Cl)C2=O)cc(OC)c1OC`, 31.2% (active).
As for `CCCCn1c(N)c(N(CCOC)C(=O)c2oc3ccc(OC)cc3c2C)c(=O)[nH]c1=O`, the figure is -3.15% (inactive); as for `CC(C)COC(=O)c1ccc(NC(=O)C2C3C=CC(C3)C2C(=O)O)cc1` (stereo not drawn), 3.38% (inactive).
As to `Cc1cc(O)c(Sc2ccccc2)c(=O)o1`, the inhibition was -2.78% (inactive).
Regarding `Cc1c(S(=O)(=O)NCc2ccccc2)c(=O)n(C)c(=O)n1C`, the inhibition is -3.14% (inactive).
Consider `Cc1ccc(C2=NN(C(=O)CSc3nc(N)cc(N)n3)C(c3ccco3)C2)cc1` (stereo not drawn), for which the inhibition is 4.52% (inactive).
As for `CC1(OC(=O)C2CCCC2)C(=O)C=C2C=C(c3ccc(C#N)cc3)OC=C2C1=O` (stereo not drawn), the figure is 51.9% (active); as for `Cc1ccc(NC(=O)COc2ccc(-n3ccnc3)cc2)cc1Cl`, -3.03% (inactive).
Regarding `O=C1NC[C@H](Cc2ccc(O)cc2)N(C[C@H]2CCCN2C[C@H](Cc2ccccc2)N2C[C@H](Cc3ccccc3)N(CCc3ccccc3)C(=O)C2=O)C1=O`, the inhibition is 24% (inactive).
As for `CCNc1nc(SCCOc2ccccc2)nc(N(C)C)n1`, the figure is -6.51% (inactive).
In the case of `O=C(O)c1ccc(NN=CC2=C(N3CCOCC3)/C(=C/c3ccccc3)CC2)cc1` it was 19.5% (inactive).
In the case of `O=C(N/N=C/c1ccc(Cl)cc1)c1nc2ccc([N+](=O)[O-])cc2c(=O)[nH]1` it was 42.6% (active).
As for `CCc1ccc2c(c1)C1(NN=C(c3ccccc3)S1)C(=O)N2` (stereo not drawn), the inhibition was 3.11% (inactive).
Regarding `CC(=O)NS(=O)(=O)c1ccc(N/C(N)=N/c2nc(C)cc(C)n2)cc1`, the inhibition is 4.03% (inactive).
As to `CCOC(=O)C(C)n1nc(-c2ccccc2)c2ccccc2c1=O` (stereo not drawn), the inhibition is 4.56% (inactive).
In the case of `O=C(COc1nc2ccccc2nc1N1CCOCC1)NCC(F)(F)F`, the inhibition was -2.03% (inactive).
For the compound `COC(=O)c1ccc2nc(-c3ccccc3)c(Cc3ccc(OC)cc3C)n2c1`, the inhibition is 10.9% (inactive).
On to `COc1ccc(NC(=O)COc2ccc(C(=O)c3ccc(F)cc3)cc2)cc1S(N)(=O)=O`, for which the inhibition was 7.92% (inactive).
In the case of `O=C1OC(NC(=O)c2ccccc2)C(N2CCOCC2)=C1Cl` (stereo not drawn) it was -2.17% (inactive); in that of `C/C(=N\NC(=O)c1ccc(NS(=O)(=O)c2cccs2)cc1)c1ccc2ccccc2c1`, 11.2% (inactive).
In the case of `Cc1ccc(Cc2cnc(NC(=O)/C(C#N)=C/c3ccc(-c4cccc([N+](=O)[O-])c4)o3)s2)cc1` it was 51.2% (active); in that of `Cc1cccc(C)c1-n1nnnc1C1(C)CCC(=O)N1CCOc1ccccc1` (stereo not drawn), -5.82% (inactive).
In the case of `CC(C)c1nc(CNC(=O)CC2C(=O)NCCN2Cc2ccoc2)cs1` (stereo not drawn) it was 0.09% (inactive); in that of `Cc1ccc(S(=O)(=O)N/N=C\c2cc3c(cc2[N+](=O)[O-])OCO3)cc1`, -4.98% (inactive); in that of `Cc1ccc(-c2nc(-c3cccnc3)sc2CC(=O)Nc2ccc(C)c(Cl)c2)cc1`, 30.9% (active).
`COc1ccc(CCNC(=O)CN2C(=O)CCSc3ccccc32)c(OC)c1`: the inhibition is -0.893% (inactive).
Turning to `NC(CSC1(c2ccccc2)c2ccccc2-c2ccccc21)C(=O)O` (stereo not drawn), the inhibition is 27.6% (inactive).
As for `CN(C)CCN1CCN(c2cc(-c3cccc(Cl)c3)nc3ccnn23)CC1`, the inhibition is -0.61% (inactive).
In the case of `Cc1cccn2c(=O)c3cc(C#N)c(=NC(=O)c4cccnc4)n(CC4CCCO4)c3nc12` (stereo not drawn) it was 0.191% (inactive).
